Source: PubChem
Lamin A splicing: changes lamin A minigene splicing in HeLa cells; HeLa LMNA splicing GFP/RFP minigene ratio, 48 h; Potency, µM (top dose mostly 46.1 µM), usual class: inhibitors; 200,000 compounds, 0.01% hits; AID 1487; active = well fitted inhibition curve with a large enough effect in the signal ratio, with a control signal flat, not every such curve was filed as active; inconclusive = small, poorly fitted or top-dose-only effect, or effect the other way, or a change in a side signal; the % refers to the signal ratio
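S3 HeLa stable clones carrying a lamin A-EGFP splicing minigene plus DsRed2 were seeded at 600 cells/well in Opti-MEM with 2% FBS, pin-dosed and incubated 48 h at 37°C. Acumen cytometry (488 nm) gave the GFP/RFP total-intensity ratio.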
IMPase Li inh: cell-permeable IMPase inhibitors with lithium potentiation. CHO-M1 cells, IP1 TR-FRET (IP-One), carbachol + lithium. Potency, µM (top dose mostly 59.4 µM), actives largely listed as inhibitors. 210,000 compounds, 0.35% hits. AID 1457; active = well fitted curve in the direction sought with a large enough effect; inconclusive = small, poorly fitted or top-dose-only effect, or another doubt; inactive = no such curve, though single readings can be large; an effect the other way counts as inactive or inconclusive;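 note: IP1 builds up when IMPase is blocked and the TR-FRET signal falls; nearly all actives have a fitted effect of over 50% in size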
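CHO cells stably expressing M1 receptor (2000/well, cultured 16–30 h) treated 30 min at 37C with compound plus low lithium. Cytosolic IP1 by TR-FRET (665/620 ratio and 620 channel) after 10 min lysis; AC50 by Hill fit.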
ALDH1A1 block: inhibitors of human aldehyde dehydrogenase 1A1; Purified ALDH1A1, NADH fluorescence, propionaldehyde substrate; 220,000 compounds, 7.3% hits; Potency, µM (series often up to 75.3 µM), hits mostly inhibitors; AID 1030; P00352
Target sequence (P00352 whole entry, looked up): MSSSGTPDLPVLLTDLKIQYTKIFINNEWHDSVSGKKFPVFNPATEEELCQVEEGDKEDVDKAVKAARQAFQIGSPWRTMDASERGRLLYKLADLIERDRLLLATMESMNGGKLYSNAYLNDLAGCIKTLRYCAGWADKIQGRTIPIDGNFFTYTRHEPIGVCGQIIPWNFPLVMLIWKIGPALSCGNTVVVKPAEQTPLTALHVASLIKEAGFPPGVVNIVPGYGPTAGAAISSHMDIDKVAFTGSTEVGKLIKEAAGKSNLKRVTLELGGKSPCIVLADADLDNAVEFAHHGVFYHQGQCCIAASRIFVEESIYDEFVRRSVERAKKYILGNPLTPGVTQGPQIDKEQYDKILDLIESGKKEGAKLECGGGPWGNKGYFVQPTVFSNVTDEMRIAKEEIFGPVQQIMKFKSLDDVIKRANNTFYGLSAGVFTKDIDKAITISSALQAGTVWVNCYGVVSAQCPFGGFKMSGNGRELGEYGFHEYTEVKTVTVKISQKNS
HPGD block: blocks human HPGD enzyme activity | P15428 | purified HPGD, NADH fluorescence kinetic, PGE2 substrate | Potency, µM, hits mostly inhibitors | 150,000 compounds, 4.3% hits | AID 894
Target sequence (P15428 whole entry, looked up): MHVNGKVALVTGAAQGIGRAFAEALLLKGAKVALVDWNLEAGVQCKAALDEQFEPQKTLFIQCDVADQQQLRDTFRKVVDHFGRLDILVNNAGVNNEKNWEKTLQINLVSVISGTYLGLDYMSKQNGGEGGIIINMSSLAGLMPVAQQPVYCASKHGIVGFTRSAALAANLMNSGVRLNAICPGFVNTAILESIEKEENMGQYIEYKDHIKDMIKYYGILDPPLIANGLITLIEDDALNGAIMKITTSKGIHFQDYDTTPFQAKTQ
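20 nM HPGD preincubated 15 min at room temperature with compound in 50 mM Tris-HCl pH 8, 0.01% Tween 20. Started with 1 mM NAD+ and 30 uM prostaglandin E2; NADH fluorescence (360/450 nm) read 5 times over 30-s intervals, last minus first.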
KinaseGlo FLuc: counter-screen: inhibitors of Kinase-Glo firefly luciferase. AID 1379. 200,000 compounds, 0.28% hits. Kinase-Glo luciferase, ATP luminescence, 8 min. Potency, µM (doses to about 38.3 µM), actives largely listed as inhibitors; active = well fitted curve in the direction sought with a large enough effect; inconclusive = small, poorly fitted or top-dose-only effect, or another doubt; inactive = no such curve, though single readings can be large; an effect the other way counts as inactive or inconclusive; note: nearly all actives have a fitted effect of over 60% in size
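Kinase-Glo luciferase light output from ATP and luciferin was measured with 10 uM ATP, within the enzyme's linear range. Buffer: 50 mM imidazole pH 7.2, 50 mM KCl, 7 mM MgCl2, 0.01% Tween 20, 0.05% BSA; luminescence read after 8 min at ambient temperature.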
Each line names hits and unclear results; the compound was inactive in the other large screens. Most compounds without a hit are left out; they make up all but 9% or so of the library. Unless noted, calls come from the whole dose curve; as a rule, active = well fitted inhibition curve with a large enough effect (not every such curve was filed as active); inconclusive = small, poorly fitted or top-dose-only effect, or another doubt; inactive = no such curve, though single readings can be large or run the other way.

Cc1ccc(C2=Nc3ccccc3NC(C)(c3ccc(C)o3)C2)o1 (stereo not drawn)	ALDH1A1 block 22µM
CCN(CC)C(=O)c1ccc(S(=O)(=O)NCc2cccnc2)cc1	Lamin A splicing inconclusive, HPGD block inconclusive
O=[N+]([O-])/C=C\c1ccc(N2CCCC2)c(F)c1	Lamin A splicing inconclusive, ALDH1A1 block inconclusive (no result: HPGD block)
S=c1[nH]nc(COc2ccccc2)n1/N=C/C=C/c1ccccc1	HPGD block 5µM
O=C(COc1cccc2c1CCN(Cc1ccccc1)C2=O)NCc1ccco1	ALDH1A1 block 20µM
CCC1=C2CC[C@H]3C(=O)N(CC(=O)OC)C(=O)[C@H]3[C@H]2[C@@]2(C)C(=O)N(CC3CC3)C(=O)N2C1=O	none (no result: Lamin A splicing)
Oc1ccc2ccccc2c1/C=N/c1nccs1	ALDH1A1 block inconclusive
C[C@@H](N)C1CCC(C(=O)Nc2ccncc2)CC1 (stereo partly drawn)	Lamin A splicing inconclusive
O=C(CCCc1ccccc1)c1ccc2c(c1)OCCO2	Lamin A splicing inconclusive, ALDH1A1 block inconclusive
NC(=S)N1OC[C@@H]2COc3ccc4ccccc4c3[C@@H]21	ALDH1A1 block 13µM (no result: Lamin A splicing, HPGD block)
CCCC(=O)c1ccc(N2CCCCC2)c(F)c1	none (no result: HPGD block)
CC(C)(C)NC(=O)C(c1cccs1)N(Cc1ccc(F)cc1)C(=O)c1csnn1 (stereo not drawn)	none (no result: Lamin A splicing, HPGD block, KinaseGlo FLuc)
O=C(/C=C/c1cccs1)NCc1ccccc1	none (no result: Lamin A splicing, HPGD block)
CC(C)NC(=O)CN1CCN(c2ncccn2)CC1	ALDH1A1 block 28.2µM
COC(=O)c1sc2nc(C)cc(C)c2c1N	ALDH1A1 block inconclusive (no result: HPGD block)
CN(C)c1ccc(-c2nccc(NCc3cccs3)n2)cc1	Lamin A splicing inconclusive, ALDH1A1 block inconclusive (no result: HPGD block, KinaseGlo FLuc)
O=C(CN1CCN(c2ccccn2)CC1)Nc1ccccc1	none
Cc1ccc(S(=O)(=O)NC(CC(=O)N2CCOCC2)c2ccco2)cc1 (stereo not drawn)	Lamin A splicing inconclusive, IMPase Li inh inconclusive, ALDH1A1 block 13µM
Cc1cc(Cl)ccc1OCC(=O)N1CCCCC1	Lamin A splicing inconclusive, HPGD block 28µM
COc1ccc(CCNC2=C(Cl)C(=O)N(CCc3ccccc3)C2=O)cc1OC	ALDH1A1 block inconclusive
O=C(N/N=C\c1ccc(-c2ccc([N+](=O)[O-])cc2)o1)C1COc2ccccc2O1 (stereo not drawn)	Lamin A splicing inconclusive, IMPase Li inh inconclusive, HPGD block 20µM
Nc1cc(-c2ccncc2)c[nH]c1=O	Lamin A splicing inconclusive, ALDH1A1 block 11µM, HPGD block inconclusive
CNc1ccc(Br)cc(C(=O)/C=C/c2ccc(OC)cc2)c1=O	ALDH1A1 block 28µM
COc1ccc(NC(C)c2cc(Cl)ccc2O)cc1 (stereo not drawn)	ALDH1A1 block 22µM, HPGD block inconclusive
O=C(CSc1cccc[n+]1[O-])Nc1ccccc1Oc1ccccc1	ALDH1A1 block 14µM (no result: Lamin A splicing, HPGD block)
COc1ccccc1OCCCOc1c(C)cc(C)cc1Br	none
Cc1cc(C(=O)COc2ccc([N+](=O)[O-])cc2)c(C)n1C1CC1	ALDH1A1 block 11µM (no result: IMPase Li inh, HPGD block, KinaseGlo FLuc)
CC1CCN(C(=O)c2cc(N3C(=O)C4C5CCC(C5)C4C3=O)ccc2Cl)CC1 (stereo not drawn)	none (no result: Lamin A splicing, HPGD block)
O=C(CSc1ncn(-c2ccccc2)n1)Nc1nccs1	none
CCOC(=O)C1CCN(C(=O)CS(=O)Cc2nc(-c3ccc(C)cc3)oc2C)CC1 (stereo not drawn)	ALDH1A1 block 25.1µM
CCC(C)C(=O)O[C@H]1C[C@@H](C)C=C2C=C[C@H](C)[C@H](CC[C@@H]3C[C@@H](O)CC(=O)O3)C21 (stereo partly drawn)	none (no result: Lamin A splicing)
COc1ccc(S(=O)(=O)NC(CC(=O)NCc2ccco2)c2ccco2)cc1 (stereo not drawn)	ALDH1A1 block inconclusive
CC1CN(C(=O)COC(=O)c2ccc(N)c([N+](=O)[O-])c2)CC(C)O1 (stereo not drawn)	ALDH1A1 block inconclusive, HPGD block 28µM
O=C(CSc1nnc(CNC(=O)c2c(F)cccc2Cl)o1)NCc1ccc2c(c1)OCO2	Lamin A splicing inconclusive
CC(C)(C)C(=O)[C@@H]1[C@@H]2C(=O)N(Cc3ccccc3)C(=O)[C@@H]2[C@H]2c3ccccc3C=CN12	Lamin A splicing inconclusive, ALDH1A1 block inconclusive
O=C(Cc1ccccc1)Nc1ccc2c(c1)CCC2	none (no result: Lamin A splicing, HPGD block)
O=C(NCc1ccco1)/C(=C\c1ccco1)NC(=O)c1ccc(Br)o1	ALDH1A1 block 28µM, HPGD block inconclusive
Cc1cccc(-c2nc(CCNC(=O)COc3ccccc3)cs2)c1	none (no result: IMPase Li inh, ALDH1A1 block, HPGD block, KinaseGlo FLuc)
COc1ccc(C)cc1-n1nnnc1SCc1nc2ccccc2s1	Lamin A splicing inconclusive, ALDH1A1 block 11µM
COc1ccc(OC)c(CCNC(=O)CCn2c(=O)c3cccn3c3ccc(F)cc32)c1	none (no result: IMPase Li inh, ALDH1A1 block, HPGD block, KinaseGlo FLuc)
CC(C(=O)NC(C)(C)C)N(C(=O)CS(=O)CC(=O)Nc1ccc(F)cc1)c1ccccc1F (stereo not drawn)	none (no result: HPGD block)
CCCCNS(=O)(=O)c1ccc2nc(-c3cccnc3)cc(C(=O)NCCCOCC)c2c1	IMPase Li inh 11µM (no result: HPGD block)
Cc1cc(C)c(C#N)c(SCC(=O)C(C)(C)C)n1	ALDH1A1 block inconclusive, HPGD block 31.6µM
C=CCN1/C(=C(\C#N)C2=NS(=O)(=O)c3ccccc32)N(C)c2ccccc21	HPGD block 14µM
CC(C)Oc1ccc(CNC(=O)Cn2c(=O)oc3ccccc32)cc1	HPGD block 20µM
Cc1ccc(Cn2c(CN3CCC(C(=O)NCC(C)c4ccccc4)CC3)cc3ccccc32)cc1 (stereo not drawn)	none (no result: IMPase Li inh, ALDH1A1 block, HPGD block, KinaseGlo FLuc)
COc1ccc2c(c1OC)C(=O)OC2[C@H]1c2c(cc3c(c2OC)OCO3)CCN1C (stereo partly drawn)	none
Cc1ccc(NC(=O)c2cc(NC(=O)C3CC=CCC3C(=O)O)ccc2N2CCOCC2)cc1 (stereo not drawn)	ALDH1A1 block 13µM
C=CCNC(=S)N(C1CCCCC1)C1CCCCC1	none (no result: HPGD block)
COC(=O)CSc1nsc(SCC(=O)OC)c1C#N	none
Cc1ccc(S(=O)(=O)Oc2ccc3c(c2)O/C(=C\c2cccnc2)C3=O)cc1	ALDH1A1 block 11µM
Cn1cccc1C(=O)NC(=O)COC(=O)CNC(=O)CNC(=O)c1ccc(Cl)cc1Cl	none (no result: HPGD block)
COc1ccc(/C=C2\SC(N3CCc4ccccc4C3)=NC2=O)cc1	ALDH1A1 block inconclusive, HPGD block inconclusive
COc1cc(/C=C2/C(=O)NN(c3ccc(Cl)cc3)C2=O)ccc1OC(=O)c1ccco1	ALDH1A1 block inconclusive, HPGD block 7.9µM
CCc1nc2ccc(C(=O)NCc3ccccc3)cc2nc1CC	none (no result: HPGD block)
Cc1cc(C)c(NC(=O)c2sc3nc4c(cc3c2N)C(=O)CC(C)(C)C4)c(C)c1	ALDH1A1 block 0.25µM
CC(C)CC(=O)Nc1ccc(-c2nnn(CC(=O)NCc3ccco3)n2)cc1	none (no result: HPGD block)
CCOc1ccccc1NC(=O)c1ccc([N+](=O)[O-])cc1	none (no result: Lamin A splicing, HPGD block)
COc1ccc(CNc2nc(SCC(=O)NCc3ccco3)nc3ccccc23)cc1	ALDH1A1 block inconclusive, HPGD block 10µM
